From PubChem BioAssay
JNK3 blocker: JNK3 (human) kinase inhibition; AID 746; P53779; inhibition, % at 8 µM; purified JNK3 kinase activity, HTS; hit rate 0.61% among 60,000; in the data active = inhibition above about 17%
hDAT+cocaine: modulates human dopamine transporter uptake under cocaine; B-score at 10 µM; LLC-PK1 hDAT cells, [14C]-dopamine uptake with cocaine IC80; actives deviate in either direction; Q01959; hit rate 1.3% among 110,000;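 active = Z score or B-score, a plate-position-corrected score, falls beyond the plate's 99.7% confidence bounds, in either direction; inactive = both scores lie inside the 99.7% bounds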
PKA kinase inh: inhibitors of human protein kinase A. hit rate 0.1% among 65,000. P17612. inhibition, % at 6 µM. PKA Kemptide phosphorylation, Kinase-Glo ATP luminescence;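 active = inhibition above the screen-wide mean inhibition plus 3 SD, cut at about 21% in these data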
D1 mod: D1 dopamine receptor (human) allosteric modulation | P21728 | HEK293 D1, CRE-luciferase, dopamine EC30 potentiation; actives deviate in either direction | B-score at 10 µM | hit rate 5.9% among 58,000 | AID 641;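 active = luminescence count or its row- and column-corrected plate score outside the 99.7% band of the plate's sample wells, on either side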
ROCK2 inh: blocks human Rho kinase 2 activity; O75116; purified ROCK2, Kinase-Glo ATP depletion luminescence; inhibition, % at 6 µM; hit rate 0.35% among 60,000;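 active = inhibition above the screen-wide mean inhibition plus 3 SD, cut at about 18% in these data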
Target sequence (O75116 whole entry, looked up): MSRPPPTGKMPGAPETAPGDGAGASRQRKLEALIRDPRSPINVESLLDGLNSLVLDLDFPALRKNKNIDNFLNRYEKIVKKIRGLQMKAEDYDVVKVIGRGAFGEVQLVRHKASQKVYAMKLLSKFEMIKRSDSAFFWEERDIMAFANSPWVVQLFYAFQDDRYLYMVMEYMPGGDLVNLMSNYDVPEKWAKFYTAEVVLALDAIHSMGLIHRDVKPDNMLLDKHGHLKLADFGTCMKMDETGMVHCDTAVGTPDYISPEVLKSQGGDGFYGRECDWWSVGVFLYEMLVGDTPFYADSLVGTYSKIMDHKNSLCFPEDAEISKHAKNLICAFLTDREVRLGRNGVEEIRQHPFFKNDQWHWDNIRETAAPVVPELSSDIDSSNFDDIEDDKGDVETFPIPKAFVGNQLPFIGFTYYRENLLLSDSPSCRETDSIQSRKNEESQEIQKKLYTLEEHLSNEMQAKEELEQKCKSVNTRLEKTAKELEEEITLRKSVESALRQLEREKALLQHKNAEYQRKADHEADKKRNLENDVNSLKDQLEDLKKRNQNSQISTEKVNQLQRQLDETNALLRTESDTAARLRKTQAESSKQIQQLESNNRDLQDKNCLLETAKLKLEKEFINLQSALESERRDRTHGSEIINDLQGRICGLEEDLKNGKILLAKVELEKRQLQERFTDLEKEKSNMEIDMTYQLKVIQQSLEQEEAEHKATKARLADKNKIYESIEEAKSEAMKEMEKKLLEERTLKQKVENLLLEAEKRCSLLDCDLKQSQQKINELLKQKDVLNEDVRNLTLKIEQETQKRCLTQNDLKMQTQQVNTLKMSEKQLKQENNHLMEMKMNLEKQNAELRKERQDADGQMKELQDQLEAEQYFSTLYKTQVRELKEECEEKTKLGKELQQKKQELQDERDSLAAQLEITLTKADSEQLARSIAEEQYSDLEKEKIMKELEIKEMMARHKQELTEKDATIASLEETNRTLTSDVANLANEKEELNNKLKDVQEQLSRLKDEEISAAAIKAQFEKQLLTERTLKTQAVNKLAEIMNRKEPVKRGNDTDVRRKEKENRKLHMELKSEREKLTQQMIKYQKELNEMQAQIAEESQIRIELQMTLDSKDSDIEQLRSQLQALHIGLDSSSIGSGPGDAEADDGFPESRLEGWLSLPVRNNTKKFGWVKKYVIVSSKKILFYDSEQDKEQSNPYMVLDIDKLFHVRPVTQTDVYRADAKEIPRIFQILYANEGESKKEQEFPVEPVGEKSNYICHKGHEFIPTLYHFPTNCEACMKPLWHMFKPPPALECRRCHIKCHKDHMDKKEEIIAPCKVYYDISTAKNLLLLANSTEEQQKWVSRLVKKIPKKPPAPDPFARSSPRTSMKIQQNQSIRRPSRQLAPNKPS
D1 PAM confirm: confirmation of human D1 dopamine receptor allosteric modulators | HEK293 D1 CRE-luciferase, dopamine EC30 potentiation; hits give high values | shares compounds with D1 mod | AID 642 | luminescence at 10 µM | hit rate 88% among 2,200;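 active = luminescence in either of two replicates above the same-plate mean plus 3 SD of the low-dose dopamine control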
D1 ag no DA: D1 (human) signaling in absence of dopamine; hit rate 0.8% among 1,900; luminescence at 10 µM; HEK293 D1 CRE-luciferase, luminescence, no dopamine; hits give high values; shares compounds with D1 mod; AID 646; in the data active = luminescence above about 3900
Isoprot counter: isoproterenol response counter-screen activity for D1 modulators | shares compounds with D1 mod | HEK293 D1 CRE-luciferase, isoproterenol EC30 counter-screen | hit rate 63% among 2,200 | calls only at 10 µM;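 active = luminescence in either replicate above plate mean of wells with a partly effective reference agonist dose plus 3 SD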;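 note: isoproterenol raises cAMP through native beta-adrenoceptor Gs so signal bypasses D1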
Large screens that a line does not name were inactive (follow-up assays come after a bar, where shown). Only a selection was taken, and hits are over-represented in it overall.

Cc1cc(NC(=O)C2(c3ccccc3)CCCC2)no1	none
CCN1CCN(Cc2ccc(NC(=O)Nc3ccccc3Cl)cc2)CC1	D1 mod -3.3
COc1ccc(C(=O)Nc2ccccc2NC(=O)c2ccco2)cc1OC	hDAT+cocaine 2.8 (no result: JNK3 blocker, D1 mod, ROCK2 inh)
COC(=O)c1c(-c2ccc(F)cc2)csc1NC(=O)c1ccco1	D1 mod 3.3 (no result: JNK3 blocker, PKA kinase inh, ROCK2 inh) | D1 PAM confirm 8568 | D1 ag no DA inactive | Isoprot counter inactive
COc1ccc(-c2ncc3ccccn23)cc1	none
CCCc1nc2oc3c(NCC4CCCO4)ncnc3c2c2c1COC(C)(C)C2 (configuration not stated)	D1 mod 15 | D1 PAM confirm 19660 | Isoprot counter active
COc1ccc(/C=N/NC(=O)Cc2csc(Nc3cccc(C(F)(F)F)c3)n2)c(OC)c1	hDAT+cocaine 2.7 (no result: JNK3 blocker, PKA kinase inh, D1 mod, ROCK2 inh)
Cc1ccc(CNc2oc(-c3ccco3)nc2S(=O)(=O)c2ccccc2)cc1	none (no result: JNK3 blocker, PKA kinase inh, D1 mod, ROCK2 inh)
CC(C)(C)NC(=O)Nc1ccccc1C(N)=O	D1 mod -4.3
CCN1CCN(Cc2nc(N)nc(Nc3ccc(C)c(C)c3)n2)CC1	none
CC(C)CC(c1nnnn1Cc1ccccc1)N1CCC(C(N)=O)CC1 (configuration not stated)	none (no result: JNK3 blocker, PKA kinase inh, D1 mod, ROCK2 inh)
Cc1ccc(C(=O)COc2ccccc2C(=O)Nc2ccccc2)cc1	none (no result: JNK3 blocker, PKA kinase inh, D1 mod, ROCK2 inh)
COc1ccc(-c2cc(C(=O)N3CCN(c4ccccc4)CC3)no2)cc1OC	none (no result: JNK3 blocker, PKA kinase inh, D1 mod, ROCK2 inh)
CC1(c2ccccc2)NC(=O)N(CC(=O)NC(=O)NC2CCCC2)C1=O (configuration not stated)	none
COC(=O)CN(c1ccc(OC)cc1)S(=O)(=O)c1ccc(OC)c(OC)c1	D1 mod 3 | D1 PAM confirm 10376 | D1 ag no DA inactive | Isoprot counter active
CCOC(=O)c1c(N)nn(C(=O)CC)c1-c1ccccc1	D1 mod 13 | D1 PAM confirm 17424 | D1 ag no DA inactive | Isoprot counter active
Cn1c(=O)[nH]c(=O)c2c1nc(Sc1ccccc1)n2CCc1ccccc1	D1 mod 9.2 | D1 PAM confirm 20140 | D1 ag no DA inactive | Isoprot counter active
CCO[C@@H]1OC(C(=O)N2CCN(Cc3ccc4c(c3)OCO4)CC2)=C[C@H](c2csc3ccccc23)[C@H]1CCCO	none (no result: JNK3 blocker, PKA kinase inh, D1 mod, ROCK2 inh)
CC(=O)c1c(C)[nH]c(C(=O)OCC(=O)N2CCc3ccccc32)c1C	hDAT+cocaine -2.6 (no result: JNK3 blocker, PKA kinase inh, D1 mod, ROCK2 inh)
Cc1cc(C)n(C(=O)C2CCCN2S(=O)(=O)c2ccc(Cl)cc2)n1 (configuration not stated)	none (no result: hDAT+cocaine)
CC1=CC(C)(C)N2C(=O)C3(C(C#N)=C(N)Oc4cc(O)ccc43)c3c(C)c(C)cc1c32 (configuration not stated)	hDAT+cocaine 2.6 (no result: JNK3 blocker, PKA kinase inh, D1 mod, ROCK2 inh)
COc1cc(OC)c2c(c1O)OC(c1ccccc1)CC2=O (configuration not stated)	none (no result: JNK3 blocker, PKA kinase inh, D1 mod, ROCK2 inh)
O=c1oc2ccccc2c2c1ncn2C1CCCCC1	D1 mod 7.4 | D1 PAM confirm 20596 | D1 ag no DA inactive | Isoprot counter active
COc1ccc(S(=O)(=O)N(C)c2ccc(C(=O)N3CCOCC3)cc2)cc1OC	D1 mod 15 | D1 PAM confirm 16652 | D1 ag no DA inactive | Isoprot counter inactive
CN(C)S(=O)(=O)N1CCN(S(=O)(=O)c2ccccc2)CC1	none
COc1ccc(-c2nc(CSCC(=O)N3CCc4ccccc43)c(C)o2)cc1OC	D1 mod 3.8 | D1 PAM confirm 11284 | D1 ag no DA inactive | Isoprot counter active
Cc1ccc(Sc2nc3c(c(=O)[nH]c(=O)n3C)n2CCc2ccccc2)cc1	none (no result: JNK3 blocker, PKA kinase inh, D1 mod, ROCK2 inh)
COCCn1c(Cc2ccccc2)nnc1SCC(=O)NC(C)C	none
COC(=O)c1c(-c2cccs2)csc1NC(=O)CN1CCOCC1	JNK3 blocker 23, D1 mod 28 | D1 PAM confirm 18224 | D1 ag no DA inactive | Isoprot counter active
O=C(CCN1C(=O)c2ccccc2C1=O)N1CCC(c2ccccc2)C1 (configuration not stated)	none
CC(C)Cn1cnc2c(=O)oc3ccccc3c21	none (no result: JNK3 blocker, PKA kinase inh, D1 mod, ROCK2 inh)
Cc1cc(=O)n2c(nc3ccccc32)[nH]1	none (no result: JNK3 blocker, PKA kinase inh, D1 mod, ROCK2 inh)
O=c1c2cn[nH]c2nc(SCc2ccc3c(c2)OCCO3)n1-c1ccccc1	D1 mod 7.9 (no result: JNK3 blocker, ROCK2 inh) | D1 PAM confirm 11032 | D1 ag no DA inactive | Isoprot counter active
CCC(C)Sc1nc2c(cnn2-c2ccccc2)c(=O)[nH]1 (configuration not stated)	D1 mod 12 | D1 PAM confirm 13072 | D1 ag no DA inactive | Isoprot counter active
O=C(O)c1ccccc1SC1CC(=O)N(C2CCCCC2)C1=O (configuration not stated)	D1 mod 3.9 | D1 PAM confirm inactive | D1 ag no DA inactive | Isoprot counter inactive
COc1ccc(N2CCN(Cc3nc4c(c(=O)n(C)c(=O)n4C)n3Cc3ccccc3C)CC2)cc1	none (no result: hDAT+cocaine)
CCNc1nc(Oc2ccc(=O)n(-c3ccccc3)n2)nc(N2CCOCC2)n1	D1 mod 10 | D1 PAM confirm 18936 | D1 ag no DA inactive | Isoprot counter active
CC(C)=CC(=O)Nc1ccccc1C(N)=O	none
CCCCNC(=O)c1cc(-c2ccc(OC)cc2)on1	none (no result: JNK3 blocker, D1 mod, ROCK2 inh)
Cc1c(NS(C)(=O)=O)c(=O)n(-c2ccccc2)n1C	none
Cc1ccc(Cn2c(Sc3nnc(C)s3)nc3c2c(=O)[nH]c(=O)n3C)cc1	none
NC(=O)C1CCN(c2ncnc3c(-c4ccccc4)nsc23)CC1	hDAT+cocaine -7.2
c1ccc(-c2oc3ncnc(NCCN4CCOCC4)c3c2-c2ccccc2)cc1	none
CCOc1ccc(C(=O)OCC(=O)NCc2ccco2)cc1OCC	D1 mod 7.7 | D1 PAM confirm 12216 | D1 ag no DA inactive | Isoprot counter active
N#Cc1nc(-c2cccs2)oc1NCc1ccco1	D1 mod 9.2 | D1 PAM confirm 14284 | Isoprot counter active
CCCCNC(=O)c1cc(-c2ccc(OC)c(OC)c2)on1	D1 mod 3.4 | D1 PAM confirm 9084 | D1 ag no DA inactive | Isoprot counter inactive
Cc1cc(C)c(S(=O)(=O)N2CCCCC2)c(C)c1N(C)S(=O)(=O)c1ccccc1	none (no result: JNK3 blocker, PKA kinase inh, D1 mod, ROCK2 inh)
COc1ccc(CNC(=O)c2cc(-c3ccc(OC)c(OC)c3)on2)cc1	none
